A number with no mark means an inactive call. Results filed as inconclusive are left out. Active and inactive are the calls of the source. Unless noted, calls come from the whole dose curve; as a rule, active = well fitted curve in the direction sought with a large enough effect in the repeat runs; inconclusive = weak or mixed curves; inactive = no such curve, though single readings can be large; an effect the other way counts as inactive or inconclusive.

7 compounds from PubChem BioAssay (Tox21) can be followed below.

Assay [1] can be described thus: qHTS assay for small molecules that induce genotoxicity in human embryonic kidney cells expressing luciferase-tagged ATAD5 (AID 651632). Note: nearly all actives have a fitted effect of over 15% in size. In short, it runs like this: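 ATAD5-luc HEK293T, 2,000 cells/well; cpd or DMSO pin-transferred; 16 hr, 37C/5% CO2; Amplite 30 min RT; luminescence.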
The nature of assay [2]: qHTS assay for small molecules that induce genotoxicity in human embryonic kidney cells expressing luciferase-tagged ATAD5 - cell viability (AID 651634; calls by dose curve; note: nearly all actives have a fitted effect of over 25% in size; note: potency is the fitted concentration of half-maximal effect). An outline of the steps:
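Fluorescence from CellTiter-Fluor, reporting protease activity within live cells, served as the viability read-out. HEK293T cells carrying luciferase-tagged ATAD5 had been treated with compound for 15.5 hr at 37C.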

The nature of assay [3]: qHTS assay for small molecule disruptors of the mitochondrial membrane potential - cell viability (AID 720634; calls by dose curve; note: nearly all actives have a fitted effect of over 20% in size; note: potency is the fitted concentration of half-maximal effect). In short, it runs like this:
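Cells: HepG2, 2,000/well, attached overnight. Compound 1 hr, 37 C/5% CO2. +m-MPI dye, +CellTiter-Glo 30 min RT. Readout: luminescence (ATP).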
In general terms: qHTS replaces the single test concentration by a dilution series.

Assay [4] can be described thus: qHTS assay for small molecule disruptors of the mitochondrial membrane potential (AID 720635). Note: potency is the fitted concentration of half-maximal effect. In short, it runs like this: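 Mitochondrial membrane potential tracked with Mito-MPS dye, red aggregates (ex 540/em 590 nm) against green monomers (ex 490/em 535 nm). Compound treatment 1 hr at 37C, dye 30 min in HepG2.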
Assay [5] in a line: qHTS assay to test for compound auto fluorescence at 590 nm (red) in HepG2 cells (AID 720674). An outline of the steps: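 1 hr compound incubation on HepG2 cells, 37 C, 5% CO2; plate read ex 540 nm / em 590 nm; intensities reported as Rose Bengal sodium equivalents.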
Assay [6] can be described thus: qHTS assay to test for compound auto fluorescence at 535 nm (green) in HepG2 cells (AID 720675).
A short description of assay [7]: qHTS assay to test for compound auto fluorescence at 460 nm (blue) in HEK293 cells (AID 720678). In short, it runs like this: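 Blue-channel (Ex/Em 405/460 nm) intensity measured in HEK293 cultures after overnight compound exposure at 37C; signal expressed relative to triamterene. Cells plated 2,000 per well in 10% dialyzed FBS medium and allowed 4-5 hr to attach.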

Assay [8] in a line: qHTS assay to test for compound auto fluorescence at 590 nm (red) in HEK293 cells (AID 720679). In short, it runs like this:
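Red-channel autofluorescence (Ex/Em 540/590 nm; Rose Bengal sodium reference) was measured after overnight 37C, 5% CO2 exposure of attached HEK293 cells, 2,000 per well in medium with 10% dialyzed FBS.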

The nature of assay [9]: qHTS assay to test for compound auto fluorescence at 535 nm (green) in HEK293 cells (AID 720680).
The nature of assay [10]: qHTS assay to test for compound auto fluorescence at 460 nm (blue) in HEK293 cell free culture (AID 720681). An outline of the steps: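 Blue fluorescence (Ex 405/Em 460 nm, triamterene-equivalent) was read immediately after pin transfer of compound or DMSO into medium (DMEM, 10% FBS) without cells.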
Assay [11] can be described thus: qHTS assay to test for compound auto fluorescence at 535 nm (green) in HEK293 cell free culture (AID 720682). An outline of the steps: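 Read-out: 485/535 nm fluorescence intensity, calibrated against fluorescein. Medium only (DMEM + 10% FBS, no cells); test compound or DMSO vehicle added by pintool before plate reading.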
Assay [12] is described as follows: qHTS assay to test for compound auto fluorescence at 590 nm (red) in HEK293 cell free culture (AID 720683). An outline of the steps:
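Red-channel autofluorescence of compounds in culture medium (DMEM, 10% FBS), no cells, measured at 540/590 nm. Rose Bengal sodium is the reference fluorophore for equivalence.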

Assay [13] in a line: qHTS assay to test for compound auto fluorescence at 590 nm (red) in HepG2 cell free culture (AID 720684). An outline of the steps: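 Plate contents were MEM with 10% FBS plus test compound or DMSO, no cells. Fluorescence was recorded with 540 nm excitation and 590 nm emission.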
A short description of assay [14]: qHTS assay to test for compound auto fluorescence at 460 nm (blue) in HepG2 cell free culture (AID 720685). An outline of the steps:
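Compound (23 nL) or DMSO pinned into cell-free MEM with 10% FBS; blue fluorescence read at 405/460 nm excitation/emission, expressed as auto-fluorescence equivalency to triamterene.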

Assay [15] can be described thus: qHTS assay to test for compound auto fluorescence at 535 nm (green) in HepG2 cell free culture (AID 720686).
The nature of assay [16]: qHTS assay to test for compound auto fluorescence at 460 nm (blue) in HepG2 cells (AID 720687). An outline of the steps: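 Blue-channel autofluorescence (Ex/Em 405/460 nm, triamterene-equivalent) was measured after 1 hr compound exposure at 37 C, 5% CO2. Cells were HepG2, plated overnight at 37 C in MEM plus 10% FBS.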
Assay [17] addresses Glucocorticoid receptor (Homo sapiens) (UniProt P04150). In words: qHTS assay to identify small molecule agonists of the glucocorticoid receptor (GR) signaling pathway (AID 720691; active = well fitted activation curve with a large enough effect in the signal ratio in the repeat runs, not every such curve was filed as active; the % refers to the signal ratio). The settings on record: GR-bla HeLa, beta-lactamase reporter ratio, 18 h; activation: at 62.4 µM (top of the series). In short, it runs like this:
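Fluorescence intensity from LiveBLAzer B/G FRET substrate (2 h, room temperature) reports beta-lactamase expression driven by the glucocorticoid response element in GR-bla HeLa cells after 18 h compound exposure at 37 C.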

The nature of assay [18]: qHTS assay for small molecule agonists of the p53 signaling pathway - cell viability (AID 651633; calls by dose curve; note: nearly all actives have a fitted effect of over 30% in size; note: potency is the fitted concentration of half-maximal effect). An outline of the steps:
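Viability counter-read: CellTiter-Glo luminescence (30 min, room temperature) in the same p53RE-bla plates. These plates had been exposed to compounds for 16 h at 37 C.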

Assay [19] deals with Glucocorticoid receptor (Homo sapiens) (UniProt P04150). The experiment in a line: qHTS assay to identify small molecule antagonists of the glucocorticoid receptor (GR) signaling pathway (AID 720692; active = well fitted inhibition curve with a large enough effect in the signal ratio in the repeat runs, not every such curve was filed as active; the % refers to the signal ratio; note: potency is the fitted concentration of half-maximal effect). In short, it runs like this: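 HeLa GR-bla cells; cmpd + dex 5 nM final, 18 h 37 C; LiveBLAzer B/G FRET substrate 2 h RT; fluorescence intensity read. Antagonist mode, qHTS.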
Glucocorticoid receptor (Homo sapiens), sequence (P04150 whole entry, looked up): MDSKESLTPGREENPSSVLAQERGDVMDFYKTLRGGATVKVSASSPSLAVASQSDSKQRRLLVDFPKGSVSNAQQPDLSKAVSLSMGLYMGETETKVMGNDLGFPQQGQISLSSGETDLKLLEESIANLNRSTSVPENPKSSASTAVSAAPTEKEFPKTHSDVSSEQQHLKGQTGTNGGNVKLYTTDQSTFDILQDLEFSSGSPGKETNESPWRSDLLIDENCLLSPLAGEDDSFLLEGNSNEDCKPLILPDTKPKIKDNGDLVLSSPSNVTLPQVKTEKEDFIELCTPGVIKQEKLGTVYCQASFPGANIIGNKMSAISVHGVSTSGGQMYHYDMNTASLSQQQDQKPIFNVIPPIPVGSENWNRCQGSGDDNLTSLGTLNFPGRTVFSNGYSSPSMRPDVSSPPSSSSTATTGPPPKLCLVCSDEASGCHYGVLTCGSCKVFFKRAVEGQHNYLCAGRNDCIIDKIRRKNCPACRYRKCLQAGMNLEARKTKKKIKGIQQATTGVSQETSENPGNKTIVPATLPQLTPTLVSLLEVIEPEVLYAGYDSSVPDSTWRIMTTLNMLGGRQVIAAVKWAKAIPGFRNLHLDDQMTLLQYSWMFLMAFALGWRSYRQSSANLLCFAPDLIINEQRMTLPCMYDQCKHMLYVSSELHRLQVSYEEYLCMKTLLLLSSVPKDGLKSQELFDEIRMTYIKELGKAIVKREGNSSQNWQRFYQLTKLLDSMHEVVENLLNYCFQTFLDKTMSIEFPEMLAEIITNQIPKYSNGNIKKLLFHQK
% is set by controls: 0 for no effect and ±100 for the full control effect.

With `CC(C)(C)C1=CC(=O)C=C(C(C)(C)C)C1=O`, the Potency result in assay [1], in assay [5], in assay [6], in assay [7], in assay [8] and in assay [9] was “inactive” in each case. Also, the Potency entry in assay [10], in assay [11], in [12], in assay [13], in assay [14] and in assay [15] was “inactive” in each case. In addition, the Potency entry in [16] and in assay [17] was “inactive” each time. The Potency is 30.6 µM (active) in assay [2], 61.1 µM (active) in assay [3] and 7.7 µM (active) in assay [4].

As to `C[C@]12CC[C@H]3C(=CCc4cc(O)ccc43)[C@@H]1CCC2=O`, the Potency entry in assay [1], in [18], in assay [5], in assay [6], in [7] and in [9] was “inactive” each time. The Potency entry in [10], in assay [11], in assay [12], in assay [13], in assay [14] and in [15] was “inactive” each time. In assay [16], the Potency entry was “inactive”. For the same compound, the results for the Potency in [4] and in assay [19] were 19.3 µM (active) and 11 µM (active), respectively.

Turning to `CCOC(=O)[C@@](C)(N)Cc1ccc(O)c(O)c1`, the Potency result in [1], in assay [2], in [3], in assay [4], in assay [17] and in assay [19] was “inactive” each time. Besides, the fluorescence, relative to Rose Bengal in [5] is -0.208% [at 18.6 µM]. Further, the fluorescence, % of fluorescein control was -0.17% [at 18.6 µM] in [6] and -0.0478% [at 18.6 µM] in assay [15]. Besides, the fluorescence, % of triamterene in assay [7] is 0.197% [at 18.6 µM]. Also, the fluorescence, % of fluorescent control in [8] is 0.559% [at 18.6 µM]; in [10], 0.186% [at 18.6 µM]; in assay [12], 0.256% [at 18.6 µM]; in [14], 0.193% [at 18.6 µM]; in assay [16], 0.0997% [at 18.6 µM]. Moreover, in assay [9], the fluorescence, % of fluorescein was -0.0378% [at 18.6 µM]. The activity change in [11] was -0.0329% [at 18.6 µM, active compounds read high]. The fluorescence, % of Rose Bengal in [13] was 0.0263% [at 18.6 µM].

In the case of `CCCCCCC(C)OC(=O)COc1nc(F)c(Cl)c(N)c1Cl` (centres undefined), the Potency result in assay [1], in assay [2], in [5], in [6], in assay [7] and in [8] was “inactive” in each case. Further, the Potency result in [9], in assay [10], in [11], in assay [12], in assay [13] and in assay [14] was “inactive” in each case. Also, the Potency entry in assay [15] and in assay [16] was “inactive” each time. Further, in assay [4], the Potency was 61.1 µM (active).

For `O=C1NCCN1CCN1CCC(c2cn(-c3ccc(F)cc3)c3ccc(Cl)cc23)CC1`, the Potency entry in assay [1], in [3], in assay [5], in [6], in [7] and in [8] was “inactive” each time. Besides, the Potency entry in assay [9], in assay [10], in assay [11], in [12], in assay [13] and in [14] was “inactive” throughout. Besides, the Potency result in assay [15] and in [16] was “inactive” in each case. The Potency in assay [2] is 29.8 µM (active).

`COc1ccc2sc(C(=O)Nc3nnn[nH]3)c(OC(C)C)c2c1`: the Potency entry in assay [1], in assay [5], in [6], in assay [7], in [9] and in [10] was “inactive” each time. The Potency result in assay [11], in assay [12], in assay [13], in assay [14], in [15] and in [16] was “inactive” each time. Besides, the Potency entry in assay [17] was “inactive”. Further, the Potency in assay [18] is 24.2 µM (active).

For `CCCOc1sc(C(=O)N2CCC(c3cc(CN)ccc3F)CC2)c(C)c1Br`, the Potency entry in [1], in assay [2], in assay [3], in assay [5], in [6] and in assay [7] was “inactive” throughout. The Potency entry in assay [8], in assay [9], in [10], in assay [11], in [12] and in assay [13] was “inactive” throughout. The Potency entry in assay [14], in assay [15] and in [16] was “inactive” throughout.
